“And” between values parts separate entries of the source, which are not always exact repeats. Identical values can stand only once. About 2,000 (36%) of roughly 5,500 compounds were called active. Another 18% or so got no clear call; they are omitted. No stated cut-off is given here; in the data, active means normalized growth mostly below about 0.91 (no sharp cut-off); inconclusive means no clear call, values can overlap the other calls; inactive means mostly above about 0.92. The list shows a part of the results.
Experiment: chemical genetic growth profiling, strain panel (AID 1159580);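 further: tested at 20 µM; growth read once vehicle control cultures reached saturation at 30 °C; 1 = growth at the plate median or of vehicle wells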
Settings: S. cerevisiae deletion strains, growth OD

Measured: normalized growth

Cc1cc(/C=C/c2ccc3cc(N(C)C)ccc3[n+]2C)c(C)n1-c1ccccc1
active: locus YAL021C, strain ccr4, stronger effect = lower value 0.507 | locus YBR021W, strain FUR4, stronger effect = lower value 0.668 | locus YBR231C, strain swc5, stronger effect = lower value 0.74 | locus YBR279W, strain paf1, stronger effect = lower value 0.882 | locus YCL011C, strain gbp2, stronger effect = lower value 0.837 | locus YCL016C, strain dcc1, stronger effect = lower value 0.912 | locus YDL035C, strain GPR1, stronger effect = lower value 0.525 | locus YDL074C, strain BRE1, stronger effect = lower value 0.653 | locus YDL101C, strain DUN1, stronger effect = lower value 0.744 | locus YDL134C, strain PPH21, stronger effect = lower value 0.615 | locus YDR137W, strain rgp1, stronger effect = lower value 0.834 | locus YDR162C, strain NBP2, stronger effect = lower value 0.232 | locus YDR195W, strain ref2 1.25 [resistant] | locus YDR334W, strain swr1, stronger effect = lower value 0.843 | locus YEL037C, strain rad23, stronger effect = lower value 0.915 | locus YEL061C, strain CIN8, stronger effect = lower value 0.879 | locus YER015W, strain faa2, stronger effect = lower value 0.736 | locus YER155C, strain BEM2 (second series), stronger effect = lower value 0.727 | locus YER167W, strain BCK2, stronger effect = lower value 0.825 | locus YGL086W, strain mad1, stronger effect = lower value 0.889 | locus YGL248W, strain PDE1, stronger effect = lower value 0.65 | locus YGL253W, strain hxk2, stronger effect = lower value 0.684 | locus YGR078C, strain PAC10, stronger effect = lower value 0.776 | locus YGR135W, strain pre9, stronger effect = lower value 0.808 | locus YGR252W, strain gcn5, stronger effect = lower value 0.606 | locus YHR013C, strain ard1, stronger effect = lower value 0.662 | locus YHR027C, strain rpn1, stronger effect = lower value 0.83 | locus YHR129C, strain ARP1, stronger effect = lower value 0.904 | locus YHR200W, strain rpn10, stronger effect = lower value 0.857 | locus YIL073C, strain SPO22, stronger effect = lower value 0.278 | locus YJL092W, strain hpr5, stronger effect = lower value 0.893 | locus YJL129C, strain trk1, stronger effect = lower value 0.373 | locus YJR043C, strain POL32, stronger effect = lower value 0.651
inactive: locus YAL013W, strain DEP1, stronger effect = lower value 0.987 | locus YAL026C, strain drs2, stronger effect = lower value 0.924 | locus YAL030W, strain snc1, stronger effect = lower value 0.954 | locus YBL061C, strain skt5, stronger effect = lower value 0.927 | locus YBR009C, strain hhf1, stronger effect = lower value 0.922 | locus YBR023C, strain chs3, stronger effect = lower value 0.96 | locus YBR171W, strain sec66, stronger effect = lower value 1.04 | locus YBR229C, strain ROT2, stronger effect = lower value 1 | locus YCL029C, strain bik1, stronger effect = lower value 0.998 | locus YCL061C, strain MRC1, stronger effect = lower value 0.93 | locus YCL069W, strain vba3, stronger effect = lower value 0.995 | locus YCR088W, strain abp1, stronger effect = lower value 0.978 | locus YDL005C, strain med2, stronger effect = lower value 1.03 | locus YDL040C, strain nat1, stronger effect = lower value 1 | locus YDL185W, strain tfp1, stronger effect = lower value 1 | locus YDL192W, strain arf1, stronger effect = lower value 0.987 | locus YDR001C, strain nth1, stronger effect = lower value 1.01 | locus YDR069C, strain doa4, stronger effect = lower value 0.989 | locus YDR101C, strain arx1, stronger effect = lower value 0.986 | locus YDR159W, strain sac3, stronger effect = lower value 1.04 | locus YDR297W, strain sur2, stronger effect = lower value 0.961 | locus YDR318W, strain mcm21, stronger effect = lower value 0.946 | locus YDR335W, strain msn5, stronger effect = lower value 0.953 | locus YDR388W, stronger effect = lower value 0.989 | locus YDR392W, strain spt3, stronger effect = lower value 0.782 | locus YDR502C, strain sam2, stronger effect = lower value 0.943 | locus YEL003W, strain gim4, stronger effect = lower value 0.949 | locus YEL061C, strain CIN8 (second series), stronger effect = lower value 1 | locus YER016W, strain bim1, stronger effect = lower value 0.992 | locus YER110C, stronger effect = lower value 1.02 | locus YER111C, strain swi4, stronger effect = lower value 1.05 | locus YER155C, strain BEM2, stronger effect = lower value 1.03 | locus YFR010W, strain ubp6, stronger effect = lower value 0.989 | locus YGL078C, strain dbp3, stronger effect = lower value 1.02 | locus YGL167C, strain pmr1, stronger effect = lower value 1.01 | locus YGL173C, strain kem1, stronger effect = lower value 0.974 | locus YGL227W, strain vid30, stronger effect = lower value 1.04 | locus YGL240W, strain doc1, stronger effect = lower value 0.962 | locus YHR079C, strain IRE1 (second series), stronger effect = lower value 1 | locus YHR079C, strain IRE1, stronger effect = lower value 1.04 | locus YHR094C, strain hxt1, stronger effect = lower value 1.01 | locus YHR142W, strain chs7, stronger effect = lower value 1 | locus YIL066C, strain RNR3, stronger effect = lower value 0.87 | locus YIL125W, strain kgd1, stronger effect = lower value 1.03 | locus YIR030C, strain dcg1, stronger effect = lower value 1 | locus YJL095W, strain BCK1 (second series), stronger effect = lower value 1.01 | locus YJL095W, strain BCK1, stronger effect = lower value 0.876 and 1.02 | locus YJL115W, strain asf1, stronger effect = lower value 1.01 | locus YJL134W, strain LCB3, stronger effect = lower value 1 | locus YJL154C, strain vps35, stronger effect = lower value 1.01 | locus YJL164C, strain tpk1, stronger effect = lower value 0.92 | locus YJL166W, strain qcr8, stronger effect = lower value 0.955 | locus YJL168C, strain set2, stronger effect = lower value 0.984 | locus YJL187C, strain SWE1 (second series), stronger effect = lower value 0.88
0.815 (active) and 1.02 (inactive): locus YHR030C, strain SLT2, stronger effect = lower value
